These results are taken from ChEMBL document CHEMBL4513216, “Probing the Open Global Health Chemical Diversity Library for Multistage-Active Starting Points for Next-Generation Antimalarials” (ACS Infect Dis, 2020).

Hit rate of the full screen: of about 69,000 compounds, about 8,600 (12%) showed an effect of 50% or more. The sample as a whole holds a higher share of strong results than the screen did.

The assay deals with Plasmodium berghei. In words: Screen against P. berghei liver stage (PbLuc), transformed with Luciferase, at 10uM. The format is functional, HepG2. To be noted: tested at 10 uM.
On to `COCCNc1nc2c(c(NCC3CCOC3)n1)CCNCC2` (stereo unspecified), for which the INHIBITION is listed as 22.3%.
As for `Cc1cccnc1CCNCC1(O)CCCN(CC2CCCCC2)C1=O` (stereo unspecified), the INHIBITION was 25.8%.
For `CCOCCN1CCN(CC(=O)N2CCCC2)CC1CC` (stereo unspecified), the INHIBITION is on record as 31.9%.
The figure for `CCN(C)S(=O)(=O)NCC1CCN(Cc2ccccc2C)CC1` is 24%; for `CN1CC2(CCN(C(=O)c3ccc4c(=O)n(C)cnc4c3)C2)OC1=O` (stereo unspecified) it is 88.2%; for `CCS(=O)(=O)N1CCCC(n2nnn(-c3ccccc3)c2=O)C1` (stereo unspecified) it is -8.5455%.
The figure for `c1ccc(O[C@H]2COCCN(Cc3c[nH]c4ccccc34)C2)cc1` is -41.9%; for `CCN1C[C@H]2[C@@H](C1)N(C(=O)Cc1ccsc1)CC[C@H]2OC` it is -9.74%; for `CCCc1cc(C(=O)N2CCCC(n3ccnc3C)C2)[nH]n1` (stereo unspecified) it is 10.8%.
The figure for `O=S(=O)(c1ccccc1)N1CCC2(CCCN2CC2CCCC2)C1` (stereo unspecified) is 71.1%; for `COc1cc(C)sc1C(=O)N1CCCC(n2nc(C)nc2C)C1` (stereo unspecified) it is 48.2%; for `COC(C)(C)C(=O)N1CCC(c2cc(CN(C)C)n(C)n2)CC1` it is -42.1%.
As to `C=C(C)CN1CCN(Cc2cnc(-c3ccc(OC)cc3)nc2)CC1`, the INHIBITION came out at 44.8%.
As for `CC(C)c1cc(NCC2(CO)CCCC2)ncn1`, the figure is 44.3%; as for `CCCS(=O)(=O)N1CCN(c2cc(-n3nc(C)cc3C)nc(C)n2)CC1`, 0.139%; as for `CC(=O)N1CC(=O)N(c2cnn(C)c2)CC12CCN(CC1CC1)C2` (stereo unspecified), 30.1%.
As for `CCN(C)c1ccc(C(=O)NCCCc2ccccn2)cn1`, the figure is -17.9%; as for `CS(=O)(=O)c1ccc(C(=O)N2CCCC(n3cncn3)C2)o1` (stereo unspecified), 21.8%; as for `CC(C)N(C)Cc1cn2c(n1)CN(C(=O)Cc1ccccc1)CC2`, 72.3%.
As for `Cc1nc(NCC23CCCN2CCC3)cc(C2CCCNC2)n1` (stereo unspecified), the figure is -71.1%; as for `c1ccc(CCNc2ncnc3c2CCN(Cc2c[nH]cn2)CC3)cc1`, 37.3%.
Turning to `O=C(NCCc1cccs1)[C@H]1CO[C@H]2CCN(C3CCC3)C[C@H]2C1`, the INHIBITION was 62%.
The figure for `O=C(Cc1ccc(F)c(Br)c1)N1CCN(CCO)CC1` is 66.7%; for `Nc1ncccc1C(=O)NCc1ccc(Br)cc1` it is -26.3%.
The figure for `Cc1sc(CN)nc1-c1ccccc1` is 6.54%; for `CCn1cc(Cn2cc(Cl)c(N)n2)c(C)n1` it is -18.8%; for `CC(C)OCC(=O)N1CCC(c2ncncc2-c2ccnc(N)c2)C1` (stereo unspecified) it is 8.12%.
For the molecule `COCCC(=O)N1CCC(c2cc3ncc(C)nc3[nH]2)CC1`, the INHIBITION was 15.9%.
As for `Cc1nn(C)c(N2CCOCC2)c1CNC1CCc2ccccc21` (stereo unspecified), the INHIBITION is 7.08%.
As to `Cc1ccc(OCCN2CCN(Cc3cnn(CCO)c3)CC2)cc1`, the INHIBITION amounted to 22.25%.
The figure for `CCC1CN(C(=O)CN2CCN(c3nccc(OC)n3)CC2)CCO1` (stereo unspecified) is -28.4%.
As for `COc1ccc(C(=O)N2C[C@@H]3CC[C@H]2CN(C)C3)cc1Cl`, the figure is 32.3%; as for `Cn1c2c(c(=O)n1C)CN(C(=O)c1ccncc1F)CCC2`, 25.8%; as for `COc1ccsc1C(=O)Nc1cc(CN2CCOCC2)ccc1C`, -29.4%.
As for `Cc1cccc(C2(O)CCN(C(=O)c3ccccn3)CC2)c1C`, the figure is 57.8%; as for `Cc1nnc([C@H]2C[C@@H]3CCN(Cc4ccc(C)o4)C[C@H]3O2)[nH]1`, 31.7%; as for `CCc1nc2c(NCC3COc4c(cccc4OC)C3)ncnc2o1` (stereo unspecified), 55.4%.
With `COc1ncccc1CNCc1c(C)nn(C)c1N1CCOCC1`, the INHIBITION is listed as -10.1%.
As for `Cc1cnc(C(=O)N2CC(=O)N(c3ccccc3Cl)CC2C)cn1` (stereo unspecified), the figure is 17%.
As to `CCc1ncncc1C(=O)NCCNS(=O)(=O)c1ccccc1`, the INHIBITION was determined as -118%.
The figure for `CN1CC[C@]2(CN(C(=O)[C@H]3CCCO3)C[C@H]2c2ccccc2)C1=O` is 4.02%; for `CC(NC(=O)Cn1cccn1)c1ccc2c(c1)OCCO2` (stereo unspecified) it is 41.5%.
On to `N#Cc1ccccc1CN1C[C@H]2CC[C@@H](C1)N(CC1CC1)C2=O`, for which the INHIBITION was 25.1%.
The figure for `COc1cn(CC(=O)N2CCN(c3ccc(F)cc3)CC2)c(C)cc1=O` is 39.6%; for `CS(=O)(=O)N1CCCC12CCCN(C(=O)c1ccc3[nH]ccc3c1)C2` (stereo unspecified) it is 57.9%; for `CCOc1ccccc1C(CC(=O)Nc1ncc(C)s1)NC(C)=O` (stereo unspecified) it is 39.3%.
Consider `CS(=O)(=O)N1CCCC12CCN(Cc1nccs1)C2` (stereo unspecified), for which the INHIBITION came out at -0.804%.
As for `O=C(COCCOc1ccccc1)Nc1ccnn1CC1CCOC1` (stereo unspecified), the figure is 69.9%; as for `Fc1cc(CNCCn2cccn2)ccc1-n1cncn1`, 50.8%; as for `CCCN1CCCN(S(=O)(=O)c2cnc3onc(C)c3c2)CC1`, 56.7%.
As for `Cc1ccc(OCC(=O)N2CCOCC(O)(CN3CCCC3)C2)cc1C` (stereo unspecified), the figure is 37.9%; as for `Cc1cnn(CC2CN(Cc3csc(C(C)C)n3)CCO2)c1` (stereo unspecified), 9.64%; as for `Cn1cccc1C(=O)NCc1cn2c(n1)CN(Cc1cccnc1)CC2`, 15.8%.
As to `Cc1noc([C@@H]2CCO[C@@H]3CCN(Cc4cccs4)C[C@@H]32)n1`, the INHIBITION was 24.1%.
As for `O=C(CCNS(=O)(=O)c1ccccc1)N1CCOC(c2ccccc2)C1` (stereo unspecified), the figure is -74.1%; as for `COCCN1CCC(c2nc3c([nH]2)CCCNC3=O)CC1`, 44%; as for `Cc1cc(C(=O)Nc2cnn(CC(F)(F)F)c2)nc(N(C)C)n1`, 0.91%.
For the molecule `Cc1cc(F)c2c(c1)CCCN2S(=O)(=O)c1ncn(C)c1Cl`, the INHIBITION came out at 33.7%.
As to `O=C(NCC1(N2CCOCC2)CCSC1)Nc1ccc(F)cc1` (stereo unspecified), the INHIBITION came to 23.5%.
As for `O=C(NCCn1cc(Cl)cn1)C1CCN(C(=O)C2CC2)CC1`, the figure is 2.55%; as for `Cc1noc(C)c1S(=O)(=O)N1CCC(n2cccn2)CC1`, -25.4%.
As for `COC(=O)c1cc(C2CC2)nc2c(C#N)cnn12`, the figure is 25.9%; as for `Cc1cc(C)n(C2CCN(Cc3c(-c4cc(C)on4)nn(C)c3Cl)C2)n1` (stereo unspecified), 28.5%.
For the molecule `Cc1cccc(CN2CC[C@@H]3[C@@H](CO[C@H]3CNc3ncccn3)C2)n1`, the INHIBITION came to 18.4%.
The figure for `Cc1c(CN2CCc3[nH]cnc3C2C2CC2)[nH]c2ccc(F)cc12` (stereo unspecified) is 65.7%; for `CC[C@@H](Cn1ncc2ccccc2c1=O)NC(=O)c1ccco1` it is 34.1%; for `O=C(NCCC1CCN(CC(F)(F)F)CC1)C1CCOC1` (stereo unspecified) it is 26.1%.
The figure for `Cc1nn(-c2ccccc2)cc1C(=O)N1CCCC(n2ccnc2)C1` (stereo unspecified) is -3.2%; for `COc1cccc(N2CCN(Cc3ccc(NC(C)=O)cc3)CC2=O)c1` it is 38.5%.
The figure for `CN(Cc1cn2ccccc2n1)C1CCCN(c2cccnn2)C1` (stereo unspecified) is 16.7%.
On to `Fc1ccc(C2(CNC3=NCCCN3)CCC2)cc1`, for which the INHIBITION worked out at -20.3%.
As for `CN1CC(C(=O)NCc2cccnc2OCC(F)(F)F)CC1=O` (stereo unspecified), the figure is 44.9%; as for `COc1c[nH]c(C(=O)N2CCN(c3ccc(Cl)cc3)CC2)cc1=O`, 13.9%; as for `Cc1ccc(N2CCO[C@H]3CN(Cc4cccnc4)C[C@H]32)nn1`, -12%.
On to `CC(C)OC[C@H]1CCC[C@]12CN(C(=O)C1CCOCC1)CCO2`, for which the INHIBITION worked out at 27.6%.
As for `COc1ccc(NC(C)=O)cc1OCc1cccnc1`, the figure is 66.5%; as for `CCN1CC[C@]2(CN(C(=O)[C@H]3CCCO3)C[C@H]2c2ccccc2)C1=O`, 52.3%; as for `Cc1nnsc1CNC(=O)c1ccc2c(c1)nc(N1CCOCC1)n2C`, -24.6%.
With `CC(=O)N(C)Cc1cccc(NC(=O)N(C)CCc2cccs2)c1`, the INHIBITION is given as -6.34%.
The figure for `CCOc1cc(NC(=O)N2CCC3(CCOCC3)C2)ccc1C` is -38.1%; for `O=C1CCCN1CC1CN(CC2CCOCC2)Cc2nccn2C1` (stereo unspecified) it is 57.4%.
As for `O=C(COCC(F)(F)C(F)F)N1CCC2(CCCN(CCO)C2=O)C1` (stereo unspecified), the figure is -8.97%.
Regarding `CCCC(=O)Nc1cnn(CC(=O)Nc2ccc(SC)cc2)c1`, the INHIBITION was 14.3%.
On to `O=C(CCC(=O)N1CCCC1c1ccsc1)N1CCOCC1` (stereo unspecified), for which the INHIBITION turned out to be 7.24%.
As for `CCc1ccc(CN(C)C(=O)C2CC(=O)N(c3cccc(O)c3)C2)nc1` (stereo unspecified), the figure is 32.1%; as for `CC(C)N(C)Cc1cnc2n1CCN(Cc1ccc(F)cc1)C2`, 17.4%.
The figure for `CC(=O)N1CCCN(C(=O)Nc2ccccc2N2CCOC2=O)CC1` is 1.37%; for `COc1cccc(OC)c1CNC(Cc1ccsc1)c1ccc(C)cn1` (stereo unspecified) it is 84.2%; for `O=C1COc2c(cccc2C(=O)N2CCCC(n3cccn3)C2)N1` (stereo unspecified) it is -4.94%.
As to `CC(C)Nc1cc(-c2c[nH]nc2C2CCN(C(=O)C3CC3)C2)ccn1` (stereo unspecified), the INHIBITION is reported as 87.85%.
As for `O=C(Nc1cnccn1)[C@@H]1CCO[C@@H]2CCN(Cc3ccsc3)C[C@@H]21`, the figure is 12.4%; as for `O=C(CO)N1CCCC(N2CCN(c3ccccc3F)CC2)C1` (stereo unspecified), 65.6%.
As for `Cc1cnn(CCC(=O)N2CCCC(c3noc(C)n3)C2)c1` (stereo unspecified), the figure is -4.16%; as for `Cc1cc(C)n(CC2CN(Cc3nc4ccccc4s3)CCO2)n1` (stereo unspecified), 79.9%; as for `O=S(=O)(c1ccccc1)N1CCN(Cc2ccc(F)cc2Br)CC1`, 33.1%.
As for `COc1cc(N2CC3(CCN(S(C)(=O)=O)C3)C2)ncn1`, the figure is -21.7%; as for `CC(C)(C)c1n[nH]c(C2CN(C(=O)c3cc(Cl)c[nH]3)CCO2)n1` (stereo unspecified), 19.7%; as for `O=c1occ(CN2CCCCCC2)c(O)c1CN1CCOCC1`, -28.7%.
Turning to `O=C(CC1CC1)N1CC[C@H]2[C@@H]1CCC(=O)N2Cc1ccncc1`, the INHIBITION is 29%.
As for `Nc1nccc(N2CCCC(CO)(CCOc3ccccc3)C2)n1` (stereo unspecified), the figure is 86.8%; as for `c1cncc(NCCNC2CCCNC2)c1` (stereo unspecified), 4.95%.
The figure for `Cc1nn(C)c(C)c1C1CCCN1C(=O)c1ccc(N(C)C)nn1` (stereo unspecified) is -71.1%.
Turning to `CN1CCN(C(=O)c2ccc3c(c2)nc(N2CCOCC2)n3C)CC1=O`, the INHIBITION is -18.9%.
The figure for `Cc1cc2ccccc2n1CC(=O)NC(C)C(=O)N1CCOCC1` (stereo unspecified) is -7.83%; for `CC(C)CN1C(=O)C[C@@H]2[C@@H]1CCN2Cc1cccc(C#N)c1` it is 63.7%; for `COc1ncccc1CNC(=O)N1CCC(CN2CCOCC2)CC1` it is 29.4%.
